# Measured values taken from article PMC7862700, “An all-to-all approach to the identification of sequence-specific readers for epigenetic DNA modifications on cytosine”.
# What was measured:
# Assay in all cases: DAPPL (digital affinity profiling via proximity ligation, sequencing); 10 mM Tris-HCl pH 7.5, 50 mM NaCl, 1 mM DTT, 4% glycerol, room temperature, 30 min; GST-TFs on glutathione beads, 16-mer random dsDNA library, 0.1% formaldehyde crosslink after washing; high values mean tight binding
# Conditions in all cases: protein: recombinant; tags: N-terminal GST; dsDNA, one strand shown
# FLI1 = target: T1, FLI1 (Homo sapiens, UniProt Q01543 1-452)
# T1 sequence: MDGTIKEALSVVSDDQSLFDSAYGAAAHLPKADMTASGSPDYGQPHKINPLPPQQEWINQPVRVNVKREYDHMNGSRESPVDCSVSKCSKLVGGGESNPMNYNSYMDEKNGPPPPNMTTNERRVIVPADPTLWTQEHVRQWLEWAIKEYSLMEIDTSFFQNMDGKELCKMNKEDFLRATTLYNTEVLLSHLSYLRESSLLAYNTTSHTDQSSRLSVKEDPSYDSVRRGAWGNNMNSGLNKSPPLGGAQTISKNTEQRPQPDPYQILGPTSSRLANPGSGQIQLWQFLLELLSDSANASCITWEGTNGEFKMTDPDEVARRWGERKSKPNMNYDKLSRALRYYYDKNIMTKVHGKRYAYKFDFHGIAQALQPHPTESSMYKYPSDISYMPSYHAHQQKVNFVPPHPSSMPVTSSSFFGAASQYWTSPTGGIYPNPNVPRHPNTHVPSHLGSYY
# In short: (§1)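 A tag-only sample was pooled with DNA-barcoded human transcription factors that had been expressed in yeast as GST fusions and captured on glutathione beads. The pools were incubated for 30 min at room temperature with 200 nmole of a random double-stranded 16-mer DNA library in Tris/NaCl/DTT/glycerol buffer, then washed, crosslinked with 0.1% formaldehyde, proximity-ligated (BsaI/T4 ligase, 1 h, 37 °C), PCR-amplified and sequenced on an Illumina NextSeq500. Binding signal is each hexamer's read frequency for a factor divided by its frequency for the tag-only sample.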
# ELK1 = target: T2, ELK1 (Homo sapiens, UniProt P19419 1-428)
# T2 sequence: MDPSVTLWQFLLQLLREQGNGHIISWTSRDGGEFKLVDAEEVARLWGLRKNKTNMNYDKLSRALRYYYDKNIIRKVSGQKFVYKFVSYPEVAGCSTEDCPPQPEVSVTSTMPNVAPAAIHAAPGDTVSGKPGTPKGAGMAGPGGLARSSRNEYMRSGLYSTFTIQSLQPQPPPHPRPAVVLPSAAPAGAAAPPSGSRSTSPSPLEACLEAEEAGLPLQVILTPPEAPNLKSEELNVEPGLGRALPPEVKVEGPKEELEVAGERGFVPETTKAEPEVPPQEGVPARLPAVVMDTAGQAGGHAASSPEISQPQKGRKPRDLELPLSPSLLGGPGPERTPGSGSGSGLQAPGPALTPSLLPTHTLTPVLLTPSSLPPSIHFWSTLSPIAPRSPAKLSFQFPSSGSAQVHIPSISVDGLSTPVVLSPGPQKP
# In short: as §1
# GABPA = target: T3, GABPA (Homo sapiens, UniProt Q06546 1-454)
# T3 sequence: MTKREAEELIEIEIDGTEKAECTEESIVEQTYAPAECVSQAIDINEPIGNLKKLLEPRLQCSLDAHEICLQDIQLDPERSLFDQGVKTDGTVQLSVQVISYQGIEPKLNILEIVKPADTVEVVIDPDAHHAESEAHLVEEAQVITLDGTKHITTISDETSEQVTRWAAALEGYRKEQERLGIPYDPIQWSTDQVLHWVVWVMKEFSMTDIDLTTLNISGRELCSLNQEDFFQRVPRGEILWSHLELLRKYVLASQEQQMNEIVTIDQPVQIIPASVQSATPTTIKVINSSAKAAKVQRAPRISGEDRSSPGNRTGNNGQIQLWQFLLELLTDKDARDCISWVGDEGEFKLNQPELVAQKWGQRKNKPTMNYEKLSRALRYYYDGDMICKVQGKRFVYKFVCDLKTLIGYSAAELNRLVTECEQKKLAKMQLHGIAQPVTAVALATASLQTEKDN
# In short: as §1
# ERG = target: T4, ERG (Homo sapiens, UniProt P11308 1-479)
# T4 sequence: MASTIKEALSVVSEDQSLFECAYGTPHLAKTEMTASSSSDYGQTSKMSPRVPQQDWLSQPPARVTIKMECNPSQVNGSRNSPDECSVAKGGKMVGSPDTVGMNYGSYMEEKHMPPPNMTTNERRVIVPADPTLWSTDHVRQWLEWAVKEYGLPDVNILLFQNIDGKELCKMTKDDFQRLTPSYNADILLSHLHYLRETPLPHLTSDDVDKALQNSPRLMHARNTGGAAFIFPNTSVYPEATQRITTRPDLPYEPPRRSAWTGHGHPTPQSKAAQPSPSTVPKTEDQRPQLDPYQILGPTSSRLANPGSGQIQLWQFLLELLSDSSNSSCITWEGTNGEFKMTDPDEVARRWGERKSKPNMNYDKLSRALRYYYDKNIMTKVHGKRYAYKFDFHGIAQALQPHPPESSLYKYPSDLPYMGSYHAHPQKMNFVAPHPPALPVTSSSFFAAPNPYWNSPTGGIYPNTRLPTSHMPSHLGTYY
# In short: as §1
# ELF1 = ELF1 (Homo sapiens, UniProt P32519 1-619)
# ELF1, sequence (P32519 whole entry): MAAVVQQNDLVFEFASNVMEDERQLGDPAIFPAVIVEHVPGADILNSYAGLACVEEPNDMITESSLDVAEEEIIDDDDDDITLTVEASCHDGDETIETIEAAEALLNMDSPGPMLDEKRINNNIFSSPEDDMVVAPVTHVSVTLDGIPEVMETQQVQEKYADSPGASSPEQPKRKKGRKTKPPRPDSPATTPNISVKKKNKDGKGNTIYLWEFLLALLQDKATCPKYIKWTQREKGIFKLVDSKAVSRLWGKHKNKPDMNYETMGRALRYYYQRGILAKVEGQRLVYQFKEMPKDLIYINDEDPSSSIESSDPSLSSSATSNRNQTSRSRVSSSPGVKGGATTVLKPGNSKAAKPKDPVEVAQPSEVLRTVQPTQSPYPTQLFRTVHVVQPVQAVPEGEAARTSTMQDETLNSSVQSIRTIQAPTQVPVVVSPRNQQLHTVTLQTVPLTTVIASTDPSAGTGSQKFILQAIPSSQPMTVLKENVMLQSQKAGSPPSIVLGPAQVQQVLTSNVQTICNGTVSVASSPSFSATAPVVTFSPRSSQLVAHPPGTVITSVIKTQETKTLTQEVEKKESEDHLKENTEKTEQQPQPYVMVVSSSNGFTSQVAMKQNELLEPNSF
# In short: as §1
# EHF = target: T5, EHF (Homo sapiens, UniProt Q9NZC4 1-300)
# T5 sequence: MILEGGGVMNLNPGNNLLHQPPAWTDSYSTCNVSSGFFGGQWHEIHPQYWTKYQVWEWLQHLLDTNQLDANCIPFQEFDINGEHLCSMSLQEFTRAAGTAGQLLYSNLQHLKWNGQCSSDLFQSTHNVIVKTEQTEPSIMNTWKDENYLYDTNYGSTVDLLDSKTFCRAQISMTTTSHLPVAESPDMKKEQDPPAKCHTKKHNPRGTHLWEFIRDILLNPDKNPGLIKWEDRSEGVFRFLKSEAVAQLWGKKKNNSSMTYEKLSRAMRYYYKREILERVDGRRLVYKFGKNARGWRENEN
# In short: as §1
# SPI1 = SPI1 (Homo sapiens, UniProt P17947 1-270)
# In short: as §1
# SPIB = SPIB (Homo sapiens, UniProt Q01892 1-262)
# SPIB, sequence (Q01892 whole entry): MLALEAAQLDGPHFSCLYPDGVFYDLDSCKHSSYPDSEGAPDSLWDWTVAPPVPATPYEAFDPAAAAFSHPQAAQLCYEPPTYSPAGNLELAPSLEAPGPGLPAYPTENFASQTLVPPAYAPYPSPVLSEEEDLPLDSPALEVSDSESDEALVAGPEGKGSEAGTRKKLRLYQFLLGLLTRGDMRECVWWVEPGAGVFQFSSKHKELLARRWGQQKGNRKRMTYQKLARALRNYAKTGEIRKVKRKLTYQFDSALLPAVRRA
# In short: as §1
# ELK3 = target: T6, ELK3 (Homo sapiens, UniProt P41970 1-407)
# T6 sequence: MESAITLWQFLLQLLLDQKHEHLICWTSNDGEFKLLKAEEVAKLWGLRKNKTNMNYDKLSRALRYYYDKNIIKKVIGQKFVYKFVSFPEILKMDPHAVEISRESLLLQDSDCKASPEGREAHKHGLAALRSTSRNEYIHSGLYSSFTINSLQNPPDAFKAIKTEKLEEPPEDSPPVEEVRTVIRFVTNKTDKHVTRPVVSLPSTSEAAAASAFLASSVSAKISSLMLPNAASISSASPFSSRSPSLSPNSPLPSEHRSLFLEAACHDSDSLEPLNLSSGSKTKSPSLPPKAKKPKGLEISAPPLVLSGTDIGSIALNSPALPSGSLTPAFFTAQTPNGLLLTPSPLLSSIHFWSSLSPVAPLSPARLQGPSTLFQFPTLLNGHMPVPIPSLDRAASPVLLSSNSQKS
# In short: as §1
sequence,measurement,setting,value
AATATG,binding signal,FLI1,"1.12 fold enrichment (6-mer frequency, TF over GST control)"
same,binding signal,ELK1,"1.13 fold enrichment (6-mer frequency, TF over GST control)"
same,binding signal,GABPA,"1.15 fold enrichment (6-mer frequency, TF over GST control)"
same,binding signal,ERG,"1.15 fold enrichment (6-mer frequency, TF over GST control)"
same,binding signal,ELF1,"1.17 fold enrichment (6-mer frequency, TF over GST control)"
same,binding signal,EHF,"1.09 fold enrichment (6-mer frequency, TF over GST control)"
same,binding signal,SPI1,"1.15 fold enrichment (6-mer frequency, TF over GST control)"
same,binding signal,SPIB,"1.19 fold enrichment (6-mer frequency, TF over GST control)"
same,binding signal,ELK3,"1.19 fold enrichment (6-mer frequency, TF over GST control)"
